Measured values taken from PubChem BioAssay (Tox21).
“And” between values parts separate entries of the source, which are not always exact repeats. Equal entries are not always repeated. Results filed as inconclusive are left out. Unmarked numbers belong to inactive results. The source made the active and inactive calls. Calls follow the shape of the dose curve; as a rule, active = well fitted activation curve with a large enough effect in the repeat runs; inconclusive = weak or mixed curves; inactive = flat fitted curve, though single readings scatter.

Experiment: A CellTox Green Cytotoxicity Assay to monitor cytotoxicity in HepG2 cells - 32 hour (AID 1224883); also: nearly all actives have a fitted effect of over 50% in size
Details: CellTox Green fluorescence; series mostly up to 76.8 µM; cytotoxicity increase: at the top concentration
Description: National Center for Advancing Translational Sciences [NCATS]
NIH Chemical Genomics Center [NCGC]
U.S. Environmental Protection Agency [EPA]
National Institutes of Environmental Health Sciences [NIEHS]
National Toxicology Program [NTP]
Cell-based models are critical for drug discovery. Determining the natural cytotoxic effects resulting from test compounds is an essential research activity. A CellTox Green Cytotoxicity Assay to monitor cytotoxicity in real time of continues cell culture during 40 hours of the compound treatment was used to screen Tox21 10K library compounds in HepG2 cells. CellTox Green Cytotoxicity Assay is a nonlytic, homogeneous, biofluorescent method to measure cytotoxicity in cell culture after experimental manipulation. The assay system uses a proprietary asymmetric cyanine dye that is excluded from viable cells but preferentially stains the dead cell's DNA. […] Viable cells produce no appreciable increases in fluorescence. Therefore, the fluorescence signal produced by the binding interaction with dead cell DNA is proportional to cytotoxicity.
The mixture of HepG2 cell suspension and reagents were dispensed at 600cells/6 ul/well in 1536-well tissue culture treated black solid bottom plates using a Multidrop dispenser. After the assay plates were incubated at a 37 C/5% CO2 incubator for 5 hours, 23 nL of compounds dissolved in DMSO, positive and negative controls was transferred to the assay plate by a pintool work station. The plates were incubated at 37 C for 40 hours. The fluorescence intensity were measured at 0h, 8h, 16h, 24h, 32h and 40h time points using ViewLux plate reader during compound treatment.
% is scaled to controls: 0 for no effect and ±100 for the full control effect; potency is read from the fitted curve at half-maximal effect.

SMILES | cytotoxicity increase | Potency
NCCNCCO | 11.9% | 
COc1ccc(OC(=O)N(CC(=O)O)Cc2ccc(OCCc3nc(-c4ccccc4)oc3C)cc2)cc1 | -1.98% [at 35.3 µM] | 
CC(CO)CO | -0.0427% | 
CCCCCCCC/C=C\CCCCCCCCO | 5.44% | 
NC1[C@H]2CN(c3nc4c(cc3F)c(=O)c(C(=O)O)cn4-c3ccc(F)cc3F)C[C@@H]12 (stereo not given in full) | -17.7% [at 35.3 µM] | 
Cc1ccc(Cl)c(Nc2ccccc2C(=O)O)c1Cl | -3.76% [at 35.3 µM] | 
CO[C@]1(NC(=O)CSC(F)F)C(=O)N2C(C(=O)O)=C(CSc3nnnn3CCO)CO[C@H]21 | -20.4% [at 35.3 µM] | 
N#[N+]c1ccc2c(S(=O)(=O)[O-])cccc2c1O | -12.1% | 
CC/C=C1/OC(=O)c2ccccc21 | 0.314% | 
CC1=C(Br)C(=O)C(Br)=C/C1=C(/c1ccccc1S(=O)(=O)O)c1cc(Br)c(O)c(Br)c1C | -15.2% [at 35.3 µM] | 
O=C(O)CCc1nc(-c2ccccc2)c(-c2ccccc2)o1 | -4.31% [at 35.3 µM] | 
OC(CCN1CCCC1)(c1ccccc1)C1CCCCC1 (stereo not given) | 0.071% [at 35.3 µM] | 
C=C(C)CCCC(C)CCO (stereo not given) | 9.99% | 
O=C(O)c1ccc(OCCCOc2ccc(C(=O)O)cc2)cc1 | -0.0108% [at 35.3 µM] | 
CCC1(CO)COCOC1 | -9.74% | 
CC(CN(C)C)C(C)(O)Cc1ccc(Cl)cc1 (stereo not given) | 29.1% [at 35.3 µM] | 
O=C(O)c1cccc(-c2noc(-c3ccccc3F)n2)c1 | 1.81% [at 35.3 µM] | 
CCCCCCCCOc1ccc(C(=O)O)cc1 | -2.35% | 
C[C@H]1C[C@H](O)c2ccsc2S1(=O)=O | 0.71% [at 35.3 µM] | 
CC(O)c1ccccc1 (stereo not given) | 2.2% | 

SMILES | cytotoxicity increase | Potency
CCCCCC[C@@H](O)C/C=C\CCCCCCCC(=O)OCC(O)CO (stereo not given in full) | 17.2% | 
COc1cc(C(=O)NCCCCCC(=O)O)cc(OC)c1OC | 2.01% [at 35.3 µM] | 
C[C@]1(Cn2ccnn2)[C@H](C(=O)O)N2C(=O)C[C@H]2S1(=O)=O | 0.588% [at 35.3 µM] | 
CC(CCC(=O)O)C(=O)O (stereo not given) | 5.52% | 
C=CC(=O)OCC1CC2CC1C1CCC(COC(=O)C=C)C21 (stereo not given) |  | 43.6 µM (active)
CC1CC(OC(=O)C(O)c2ccccc2)CC(C)(C)N1C (stereo not given) | -20% [at 35.3 µM] | 
COC(=O)[C@H]1[C@H]2C[C@@H]3c4[nH]c5cc(OC)ccc5c4CCN3C[C@H]2C[C@@H](OC(=O)/C=C/c2ccc(O)c(OC)c2)[C@@H]1OC |  | 23.9 µM (active)
CC(C)C(O)(c1ccc(OC(F)(F)F)cc1)c1cncnc1 (stereo not given) | 1.48% | 
CO/N=C(/C(=O)N[C@@H]1C(=O)N2C(C(=O)O)=C(COC(N)=O)CS[C@H]12)c1ccco1 | 3.32% | 
O[C@@H]1CO[C@H]2[C@@H]1OC[C@@H]2O | 6.72% [at 35.3 µM] | 
COC(=O)C1=C(C)NC(C)=C(C(=O)O[C@@H]2CCCN(Cc3ccccc3)C2)[C@@H]1c1cccc([N+](=O)[O-])c1 | 8.36% [at 35.3 µM] | 
OCCOCC#CCOCCO | -12.4% | 
CCCCCC#CC(=O)OC | -6.51% | 
CCOC(=O)c1ccccc1C(=C1C=C(Br)C(=O)C(Br)=C1)c1cc(Br)c(O)c(Br)c1 | 5.75% [at 35.3 µM] | 
C[C@@H]1CC(=O)NN=C1c1ccc(NN=C(C#N)C#N)cc1 |  | 16.9 µM (active) and 10.7 µM (active)
O=C(O)CCCCCCCCCCCBr | -20.3% | 
CCC(OCCCOC)OC(C)=O (stereo not given) | 0.992% | 
O=C1C(=O)c2ccccc2C(O)=C1C1CCC(c2ccc(Cl)cc2)CC1 (stereo not given) | 13.2% [at 35.3 µM] | 
COc1ccccc1Oc1c(NS(=O)(=O)c2ccc(C(C)(C)C)cc2)nc(-c2ncccn2)nc1OCCO | 9.92% [at 35.3 µM] | 
Cc1cc(=O)c2c(O)c3c(O)cc(=O)c4c3c3c(cc(O)c1c23)C(C)(C)C=4O |  | 4.14 µM (active)
